{
  "source": "PubChem BioAssay (NCATS)",
  "note": "Inconclusive results are not listed. Calls of active or inactive are those of the source. Calls follow the shape of the dose curve; as a rule, active = well fitted cell-killing curve with a large enough effect; inconclusive = small, poorly fitted or top-dose-only effect; inactive = no such curve, though single readings can be large or run the other way. Potency is read from the fitted curve at half-maximal effect.",
  "data": [
    {"assay": "qHTS of pediatric cancer cell lines to identify multiple opportunities for drug repurposing: Primary screen for OHS-50 cells (AID 1347103); also: nearly all actives have a fitted effect of over 40% in size", "conditions": "OHS-50 osteosarcoma viability, CellTiter-Glo luminescence, 48 h; series mostly up to 57.3 µM; activity change, negative = cytotoxic: at the top concentration", "from_the_text": "Drug repurposing or repositioning has been offered as a strategy for drug development in oncology programs. This approach has special potential for childhood cancers and other rare or orphan diseases, where the expected return on new drug development has been a disincentive to pharmaceuticals.\nIn this project we exploit the poly-pharmacology of drugs to discover new indications via phenotypic screening of a panel of 19 well-characterized cell lines derived from solid tumors seen in children and adolescents. The goal is to identify approved drugs with previously unrecognized anticancer properties that has the potential to reveal new mechanisms and biological processes involved in carcinogenesis or drug resistance. We employed a titration-based paradigm (quantitative high-throughput screening or qHTS), where all compounds were tested at multiple concentrations for their effect on cell viability. Concentration-response curves (CRCs) were derived directly from the primary screen, and both potency and efficacy values were used to identify compounds with robust bioactivity profiles. We screened the NIH Chemical Genomics Center (NCGC) Pharmaceutical Collection (NPC) and Mechanism Interrogation Plate (MIPE) small molecule collections of approved and investigational compounds against these cell lines; and measured metabolically active cells after 48 hours of compound treatment as a proxy for cell viability.\nAssay Submitter: Nathalia J. Martinez, National Center for Advancing Translational Sciences, National Institutes of Health, Rockville, MD, USA; email: natalia.martinez@nih.gov\n[1] Shen, M et al. Quantitative high-throughput phenotypic screening of pediatric cancer cell lines identifies multiple opportunities for drug repurposing. Oncotarget 2017 Dec 19;9(4):4758-4772. PMID 29435139.\nThe cells were obtained from University of North Carolina (UNC), Pediatric Preclinical Testing Program (PPT), and Coriell Institute (CI).\nqHTS cell viability assay:\nCells were assayed in growth media at a density of 500-1,000 cells/well. Five microliters of cells were dispensed into 1,536-well, white, solid-bottom, TC-treated plates (Greiner Bio One) using a multidrop dispenser and incubated at 37 degrees C, 5% CO2, under a humidified atmosphere for 5 hours. Twenty-three nanoliters of compounds and controls (neutral control DMSO or positive control bortezomib at final concentration of 2.3 µM) were subsequently transferred by Kalypsys pintool. For primary screens, the MIPE collection was tested at 11-point dilutions (final concentrations range from 0.78 nM to 46 µM) and the NPC collection at 8-point dilutions (final concentrations range from 0.59 nM to 46 µM). Compounds tested in follow-up screens were assayed at 11-point dilutions. Cells were incubated for 48 hours, followed by addition of 3 µL of CellTiter-Glo (Promega). After a 15 min incubation at room temperature, samples were analyzed for luminescence intensity using a ViewLux High-throughput CCD imager equipped with clear filters.", "values": [
      {"smiles": "COCCOC(=O)C1=C(C)NC(C)=C(C(=O)OC/C=C/c2ccccc2)C1c1cccc([N+](=O)[O-])c1", "note": "(stereo not given)", "Potency": "19.5 µM (active)"},
      {"smiles": "CC(CN(C)C)CN1c2ccccc2CCc2ccccc21", "note": "(stereo not given)", "Potency": "17.4 µM (active)"},
      {"smiles": "CCn1cc(C(=O)O)c(=O)c2cnc(N3CCNCC3)nc21", "activity change, negative = cytotoxic": "9.46% (inactive)"},
      {"smiles": "CC(O)COc1ccccc1", "note": "(stereo not given)", "activity change, negative = cytotoxic": "7.95% (inactive)"},
      {"smiles": "C[C@]12CC[C@@H]3c4ccc(O)cc4CC[C@H]3[C@@H]1CC[C@@H]2OC(=O)CCC1CCCC1", "Potency": "27.6 µM (active)"},
      {"smiles": "CCCCCCCCCCCCOS(=O)(=O)O", "activity change, negative = cytotoxic": "-2.15% (inactive)"},
      {"smiles": "COc1ccc2[nH]c(S(=O)Cc3ncc(C)c(OC)c3C)nc2n1", "note": "(stereo not given)", "activity change, negative = cytotoxic": "19.3% (inactive)"},
      {"smiles": "OC[C@H]1O[C@@H](O[C@@H]2[C@@H](CO)O[C@](O)(CO)[C@H]2O)[C@H](O)[C@@H](O)[C@H]1O", "activity change, negative = cytotoxic": "10.1% (inactive)"},
      {"smiles": "CCCCC/C(C=O)=C\\c1ccccc1", "Potency": "0.001 µM (active)"},
      {"smiles": "CC1(C)OC(=O)NC1=O", "activity change, negative = cytotoxic": "-0.62% (inactive)"},
      {"smiles": "CCCCC(CC)COC(=O)c1ccccc1O", "note": "(stereo not given)", "activity change, negative = cytotoxic": "12.8% (inactive)"},
      {"smiles": "CSc1ccc2c(c1)C(N1CCN(C)CC1)Cc1ccccc1S2", "note": "(stereo not given)", "Potency": "27.6 µM (active)"},
      {"smiles": "O=C1O[C@H]([C@@H](O)CO)C(O)=C1O", "activity change, negative = cytotoxic": "7.86% (inactive)"},
      {"smiles": "OCC(O)CN1CCN(c2ccccc2)CC1", "note": "(stereo not given)", "activity change, negative = cytotoxic": "-6.81% (inactive)"},
      {"smiles": "O=C1O[C@H](CO)[C@@H](O)[C@H](O)[C@H]1O", "activity change, negative = cytotoxic": "10.3% (inactive)"},
      {"smiles": "C[C@@H]1CN(c2c(F)c(F)c3c(=O)c(C(=O)O)cn(C4CC4)c3c2F)C[C@H](C)N1", "activity change, negative = cytotoxic": "79.5% [at 19.7 µM] (inactive)"},
      {"smiles": "CCCCCCCCCCCCCCCCCCOCC(O)CO", "note": "(stereo not given)", "activity change, negative = cytotoxic": "3.42% (inactive)"},
      {"smiles": "c1ccc(CN(CC2=NCCN2)c2ccccc2)cc1", "activity change, negative = cytotoxic": "-11.8% (inactive)"},
      {"smiles": "O=C(O)CC(O)C(=O)O", "note": "(stereo not given)", "activity change, negative = cytotoxic": "21.1% (inactive)"},
      {"smiles": "CC(C)(C)C(=O)C(Oc1ccc(Cl)cc1)n1ccnc1", "note": "(stereo not given)", "activity change, negative = cytotoxic": "-18.8% (inactive)"},
      {"smiles": "Nc1ccc(S(=O)(=O)Nc2ccccc2)cc1", "activity change, negative = cytotoxic": "14.8% (inactive)"},
      {"smiles": "CCC(=O)Nc1ccc(O)cc1", "activity change, negative = cytotoxic": "3.83% (inactive)"},
      {"smiles": "CCOC(=O)c1ccc(O)cc1", "activity change, negative = cytotoxic": "7.26% (inactive)"},
      {"smiles": "CNCC(O)c1ccc(O)c(O)c1", "note": "(stereo not given)", "activity change, negative = cytotoxic": "-3.21% (inactive)"},
      {"smiles": "O=C(Oc1ccccc1C(=O)O)c1ccccc1O", "activity change, negative = cytotoxic": "18.7% (inactive)"},
      {"smiles": "N[C@@H](CSCCCO)C(=O)O", "activity change, negative = cytotoxic": "10.6% [at 19.7 µM] (inactive)"},
      {"smiles": "Nc1ccc(S(=O)(=O)Nc2ccc(Cl)nn2)cc1", "activity change, negative = cytotoxic": "6.68% (inactive)"},
      {"smiles": "CN(C)CC[C@@H](c1ccc(Cl)cc1)c1ccccn1", "activity change, negative = cytotoxic": "-13.5% (inactive)"},
      {"smiles": "NS(=O)(=O)c1cc2c(cc1Cl)NC(CSCc1ccccc1)=NS2(=O)=O", "activity change, negative = cytotoxic": "7.04% (inactive)"},
      {"smiles": "CN1CCC[C@@H]1Cc1c[nH]c2ccc(CCS(=O)(=O)c3ccccc3)cc12", "activity change, negative = cytotoxic": "-7.38% (inactive)"},
      {"smiles": "CCCn1cnc2c1c(=O)n(CCCCC(C)=O)c(=O)n2C", "activity change, negative = cytotoxic": "11.9% (inactive)"},
      {"smiles": "C[C@@H]1CCN(C(=O)[C@H](CCCN=C(N)N)NS(=O)(=O)c2cccc3c2NC[C@H](C)C3)[C@@H](C(=O)O)C1", "activity change, negative = cytotoxic": "-9.83% (inactive)"},
      {"smiles": "N[C@@H](CSSC[C@H](N)C(=O)O)C(=O)O", "activity change, negative = cytotoxic": "6.93% [at 0.73 µM] (inactive)"},
      {"smiles": "CC(=O)NC(Cc1ccccc1)C(=O)O", "note": "(stereo not given)", "activity change, negative = cytotoxic": "-5.41% (inactive)"},
      {"smiles": "O=C1NS(=O)(=O)c2ccccc21", "activity change, negative = cytotoxic": "14% (inactive)"},
      {"smiles": "O=C1NC(=O)[C@@]2(CCOc3ccc(F)cc32)N1", "activity change, negative = cytotoxic": "5.52% (inactive)"},
      {"smiles": "CCC(=O)c1ccc(O)cc1", "activity change, negative = cytotoxic": "-25.8% (inactive)"},
      {"smiles": "COc1cc(C(=O)N2CCOCC2)cc(OC)c1OC", "activity change, negative = cytotoxic": "-8.01% (inactive)"},
      {"smiles": "CC[N+](CC)(CC)CCOc1ccc(/C=C/c2ccccc2)cc1", "Potency": "3.47 µM (active)"},
      {"smiles": "O=S(=O)(O)c1cc(I)c(O)c2ncccc12", "activity change, negative = cytotoxic": "10.7% (inactive)"}
    ]}
  ]
}
